{
  "source": "PubChem BioAssay (Tox21)",
  "note": "Records with an inconclusive call do not appear. Unmarked numbers belong to inactive results. Calls follow the shape of the dose curve; as a rule, active = well fitted activation curve with a large enough effect in the signal ratio in the repeat runs (not every such curve was filed as active); inconclusive = weak or mixed curves; inactive = flat fitted curve, though single readings scatter; the % refers to the signal ratio. % is scaled to controls: 0 for no effect and ±100 for the full control effect.",
  "data": [
    {"assay": "qHTS assay to identify small molecule agonists of the hypoxia (HIF-1) signaling pathway (AID 1224846)", "settings": "HRE-bla ME-180 cells, beta-lactamase ratio, 17 h; series mostly up to 76.8 µM; activation: at the top concentration", "from_the_text": "U.S. Tox21 Program National Center for Advancing Translational Sciences [NCATS] NIH Chemical Genomics Center [NCGC] U.S. Environmental Protection Agency [EPA] National Institutes of Environmental Health Sciences [NIEHS] National Toxicology Program [NTP] U.S. Food and Drug Administration [FDA] Tox21 Assay Overview: Hypoxia-inducible factor-1 (HIF-1) is the major hypoxia-regulated transcription factor that controls cellular responses to low oxygen concentration. HIF-1 is composed of two subunits: hypoxia responsive HIF-1-alpha and constitutively expressed HIF-1-beta, which is also known as aryl hydrocarbon receptor nuclear translocator. During hypoxic conditions, HIF-1-alpha heterodimerizes with HIF-1-beta and translocates into the nucleus where the HIF-1 complex binds to the hypoxia-response element (HRE) and activates expression of target genes such as VEGF (vascular endothelial growth factor). The HIF-1 pathway is essential to normal growth and development, and is involved in the pathophysiology of cancer, inflammation, and ischemia. Using a beta-lactamase reporter-gene under control of the hypoxia response element, a cell-based assay [CellSensor(TM) HRE-bla ME-180 from Life Technologies, Carlsbad, CA] was used to measure hypoxia-induced signaling. Tox21 10K library compounds were measured for their ability to induce the reporter gene activity.\nTox21 Assay Protocol Summary: HRE-bla ME-180 cells were dispensed at 2,000 cells per well in 6 uL of assay medium containing 0.5% dialyzed FBS into black wall/clear-bottom 1536-well plates using a Multidrop Combi (Thermo Scientific, Waltham, MA) dispenser. After the assay plates were incubated at 37C and 5% CO2 for 5 hrs, 23 nL of compounds dissolved in DMSO, positive controls or DMSO only was transferred to each well of the assay plate using a Pintool station (Kalypsys, San Diego, CA). The assay plates were incubated at 37C and 5% CO2 for 17 hrs. One uL of LiveBLAzerTM B/G FRET substrate (CCF4-AM) (Life Technologies) was added to each well using a Flying Reagent Dispenser (Aurora Discovery, San Diego, CA).", "values": [
      {"smiles": "Nc1ccc(F)c([N+](=O)[O-])c1", "activation": "0.361%"},
      {"smiles": "[Cl][Dy]([Cl])[Cl]", "activation": "-0.413%"},
      {"smiles": "CCCC(=O)c1cc(O)c(O)cc1O", "activation": "-2.28%"},
      {"smiles": "O=[N+]([O-])c1ccc(CO)cc1", "activation": "-0.227%"},
      {"smiles": "CC(=O)CC(N)=O", "activation": "-0.434%"},
      {"smiles": "COCCC(=O)OC", "activation": "-0.615%"},
      {"smiles": "C=CC(C)(C)O", "activation": "-0.33%"},
      {"smiles": "CC(C)(C)c1ccc(OC2CCCCC2O)cc1", "note": "(stereo not given)", "activation": "3.05%"},
      {"smiles": "C=C(C)C1CCC(C)CC1O", "note": "(stereo not given)", "activation": "0.124%"},
      {"smiles": "CCC(O)CO", "note": "(stereo not given)", "activation": "0.277%"},
      {"smiles": "CCC(=O)OC/C=C(\\C)CCC=C(C)C", "activation": "-1.31%"},
      {"smiles": "COc1c(Br)cc(Br)c(C)c1Br", "activation": "-0.313%"},
      {"smiles": "Cc1ccc2sc3cccc(C)c3c2c1", "activation": "-0.148%"},
      {"smiles": "Cc1c[nH]c(=O)[nH]c1=O", "activation": "-0.339%"},
      {"smiles": "C=COCCCC", "activation": "0.784%"},
      {"smiles": "C=Cc1ccncc1", "activation": "-1.16%"},
      {"smiles": "Nc1ccc(Oc2cccc(Oc3ccc(N)cc3)c2)cc1", "activation": "2.67%"},
      {"smiles": "CCc1cccc(C)c1N(C(=O)C(=O)O)C(C)COC", "note": "(stereo not given)", "activation": "-1.32%"},
      {"smiles": "COc1cc(OC)nc(NC(=O)NS(=O)(=O)Nc2ccccc2C(=O)N(C)C)n1", "activation": "-1.31%"},
      {"smiles": "CCCCCCCCCCCCS(=O)(=O)Cl", "activation": "1.7% [at 15.8 µM]"},
      {"smiles": "CC/C=C(\\C)C=O", "activation": "-0.206%"},
      {"smiles": "C1CCSC1", "activation": "-1.2%"},
      {"smiles": "O=C(Nc1ccc([N+](=O)[O-])cc1)Nc1ccc([N+](=O)[O-])cc1", "note": "(tested in a mixture with another compound)", "activation": "-0.733% [at 35.5 µM]"},
      {"smiles": "O[Si](c1ccccc1)(c1ccccc1)c1ccccc1", "activation": "5.22%"},
      {"smiles": "Cc1cccc(C)c1C", "activation": "-0.246%"},
      {"smiles": "CC(C)c1ccc2sc3ccccc3c(=O)c2c1", "activation": "5.82%"},
      {"smiles": "O=C(O)C[C@H](O)C[C@H](O)/C=C/c1c(C2CC2)nc2ccccc2c1-c1ccc(F)cc1", "activation": "0.144% [at 15.8 µM]"},
      {"smiles": "CC1(C)[C@H]2CC[C@]1(C)C(=O)C2", "activation": "-0.823%"},
      {"smiles": "O=C1CCC(=O)N1", "activation": "-0.707%"},
      {"smiles": "C=Cc1ccc(O)c(OC)c1", "activation": "-0.354%"},
      {"smiles": "C/C(=N\\[Si](C)(C)C)O[Si](C)(C)C", "activation": "-0.0847%"},
      {"smiles": "NC(=O)C1CO1", "note": "(stereo not given)", "activation": "0.0723%"},
      {"smiles": "c1ccc2cc3c4ccccc4c4ccccc4c3cc2c1", "activation": "6.89%"},
      {"smiles": "CCc1c(C)cc(N)c(CC)c1N", "activation": "-1.13%"},
      {"smiles": "CC1=CC[C@@H](C(C)(C)O)CC1", "activation": "-0.117%"},
      {"smiles": "CCOc1ccc([N+](=O)[O-])cc1", "activation": "1.86%"},
      {"smiles": "CCCCCCCCCCCC(=O)Cl", "activation": "1.07%"},
      {"smiles": "CC1CCC(C(C)(C)O)CC1", "note": "(stereo not given)", "activation": "-0.0407%"},
      {"smiles": "Nc1ccc(Cl)c([N+](=O)[O-])c1", "activation": "0.0011%"},
      {"smiles": "CSc1nnc(C(C)(C)C)c(=O)[nH]1", "activation": "0.341%"}
    ]}
  ]
}
